{"source": "PubChem BioAssay (Tox21)", "note": "Records with an inconclusive call do not appear. Unmarked numbers belong to inactive results. Calls follow the shape of the dose curve; as a rule, active = well fitted activation curve with a large enough effect in the signal ratio in the repeat runs, with a control signal flat (not every such curve was filed as active); inconclusive = weak or mixed curves; inactive = flat fitted curve, though single readings scatter; the % refers to the signal ratio. % is scaled to controls: 0 for no effect and ±100 for the full control effect."}
{"assay": "qHTS assay for small molecule activators of the heat shock response signaling pathway (AID 743210)", "settings": "HeLa HSE-bla reporter, beta-lactamase ratio, 5 h; series mostly up to 62.6 µM; activation: at the top concentration", "outline": "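Compound exposure lasted 5 h at 37 C in HeLa cells carrying a heat-shock-element-driven beta-lactamase reporter. Read-out: fluorescence intensity after 2.5 h room-temperature loading with LiveBLAzer B/G FRET substrate.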"}
{"smiles": "CC1(C)CCC(Cc2ccc(Cl)cc2)C1(O)Cn1cncn1", "note": "(stereo not drawn)", "activation": "4.28%"}
{"smiles": "CCOP(=O)(OCC)SCCSCC", "activation": "0.397%"}
{"smiles": "CCCCCCCCCCOC(=O)c1ccccc1C(=O)OCCCCCCCCCC", "activation": "1.48%"}
{"smiles": "CCC(COC(=O)c1cc(OC)c(OC)c(OC)c1)(c1ccccc1)N(C)C", "note": "(stereo not drawn)", "activation": "0.117%"}
{"smiles": "Cc1cc(=O)[nH]o1", "activation": "-0.165% [at 81.1 µM]"}
{"smiles": "C=CC(C)=O", "activation": "-0.365%"}
{"smiles": "CCOP(=O)(OCC)O/C(=C/Cl)c1ccc(Cl)cc1Cl", "activation": "0.519%"}
{"smiles": "BrCCCCBr", "activation": "-1.22%"}
{"smiles": "C=CC(=O)OC(C)(C)C", "activation": "-0.248%"}
{"smiles": "CC(O)(CS(=O)(=O)c1ccc(F)cc1)C(=O)Nc1ccc(C#N)c(C(F)(F)F)c1", "note": "(stereo not drawn)", "activation": "-0.826%"}
{"smiles": "COc1c(C(C)(C)C)cc([N+](=O)[O-])c(C)c1[N+](=O)[O-]", "activation": "-0.298%"}
{"smiles": "Clc1ccc(C2(Cn3cncn3)CC(Br)CO2)c(Cl)c1", "note": "(stereo not drawn)", "activation": "-0.287%"}
{"smiles": "O=C(NCc1cccnc1)Nc1ccc([N+](=O)[O-])cc1", "activation": "-0.446%"}
{"smiles": "Cl/C=C\\C[N+]12CN3CN(CN(C3)C1)C2", "activation": "2.33%"}
{"smiles": "Cc1c(F)c(F)c(COC(=O)C2C(/C=C(\\Cl)C(F)(F)F)C2(C)C)c(F)c1F", "note": "(stereo not drawn)", "activation": "-1.02%"}
{"smiles": "O=C(CBr)OCc1ccccc1", "activation": "1.92%"}
{"smiles": "O=C(OC1CCCCC1)c1ccccc1C(=O)OC1CCCCC1", "activation": "2.72% [at 81.1 µM]"}
{"smiles": "COP(=O)(OC)O/C(=C/Cl)c1cc(Cl)c(Cl)cc1Cl", "activation": "2.67% [at 81.1 µM]"}
{"smiles": "N#Cc1ccc(Cl)cc1", "activation": "0.34%"}
{"smiles": "ClCCCCBr", "activation": "0% [at 81.1 µM]"}
{"smiles": "CCOP(=S)(OCC)Oc1cc(Cl)c(Br)cc1Cl", "activation": "-0.912%"}
{"smiles": "O=C(O)C(F)(F)C(F)(F)C(F)(F)C(F)(F)C(F)(F)C(F)(F)C(F)(F)C(F)(F)C(F)(F)F", "activation": "-0.219%"}
{"smiles": "O=C(O)CC(Cl)C(=O)O", "note": "(stereo not drawn)", "activation": "-1.07% [at 81.1 µM]"}
